This is an account of results in PubChem BioAssay (NCATS).

The nature of assay [1]: Cell Viability - SK-N-SH (AID 435; calls by dose curve;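 further: potency means the concentration at half of the fitted maximal effect; compound exposure lasted 40 h at 37 °C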). As to conditions: SK-N-SH neuroblastoma cell viability qHTS. The method, boiled down: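 SK-N-SH human neuroblastoma cells (1500/well) were exposed to compounds in complete medium for 40 h at 37 °C, and intracellular ATP was then measured by CellTiter-Glo luminescence. AC50 was taken from Hill fits, normalized to DMSO and 100 uM tamoxifen.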
A general note: Quantitative high-throughput screening tests each substance at several concentrations.

A short description of assay [2]: Cell Viability - Renal Proximal Tubule (AID 545). Further: nearly all actives have a fitted effect of over 40% in size. As to conditions: renal proximal tubule cells viability; series mostly up to 91.7 µM. The method, boiled down: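 Primary rat renal proximal tubule cells (1000/well) were treated with compounds for 40 hr at 37 °C in complete medium. Intracellular ATP was measured by CellTiter-Glo luminescence, and AC50 values came from Hill-equation fits of concentration-response data.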

Assay [3] is described as follows: Cellular Toxicity (caspase-3) Jurkat (AID 655).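 Further: cells exposed to compound for 16 h at 37 °C before reading.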 As to conditions: Jurkat caspase-3 activation, luminescence; caspase-3 activation: at 92.2 µM (top of the series), DMSO = 0%, tamoxifen = 100%. The method, boiled down:
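Jurkat cells (5000/well) in complete medium were treated with compounds for 16 hr at 37 °C, then Caspase-Glo 3/7 luminescence was read after 20 min at room temperature. Data normalized to DMSO (basal) and 100 uM tamoxifen (100%); AC50 from Hill fit.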

A short description of assay [4]: Cellular Toxicity (caspase-3) SHSY5Y (AID 657). As to conditions: SH-SY5Y caspase-3 activation, DMSO zero, 10 µM staurosporine = 100%; series mostly up to 91.7 µM. The method in brief: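 SH-SY5Y human neuroblastoma cells (1500/well) were treated with compounds for 16 h at 37 °C, then Caspase-Glo 3/7 luminescence was read after 1 h at room temperature. Data normalized to DMSO and 10 uM staurosporine; AC50 from Hill fits.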

The nature of assay [5]: Cellular Toxicity (caspase-3) BJ (AID 658). The conditions noted are these: BJ fibroblasts, luminescence, normalized: DMSO 0%, staurosporine 100%; series mostly up to 91.7 µM. The method, boiled down: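 Caspase-Glo 3/7 luminescence, read 1 hr after reagent at room temperature, in normal BJ fibroblasts exposed 16 hours at 37 °C. AC50 values from Hill-equation concentration-response, scaled between DMSO basal and 10 uM staurosporine as 100%.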

The nature of assay [6]: Cellular Toxicity (caspase-3) N2a (AID 665).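 Further: compound exposure lasted 16 h at 37 °C before readout.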 As to conditions: N2a cells, luminescence, normalized: DMSO 0%, 10 µM staurosporine 100%; series mostly up to 92.2 µM. The method in brief: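 Caspase-3/7 activation measured as luminescence from Caspase-Glo reagent (1 h, room temperature) after 16 h compound exposure of mouse N2a cells. AC50 values from Hill-equation concentration-response, scaled between DMSO and 10 uM staurosporine.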

Assay [7] in a line: Cellular Toxicity (caspase-3) Renal Proximal Tubule (AID 667).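 Further: cells exposed to compound for 16 hours at 37 °C before detection.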 The conditions noted are these: renal proximal tubule cells; series mostly up to 91.7 µM. The method, boiled down: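 Primary rat proximal tubule cells, 1000/well, 5 h plating at 37 °C, then compound 16 h at 37 °C. Caspase-Glo 3/7 reagent, 1 h RT, luminescence. Normalized to DMSO (basal) and 10 uM staurosporine (100%); Hill-fit AC50.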

Assay [8] deals with Cytochrome P450 3A4 (Homo sapiens) (UniProt P08684). Briefly: qHTS Assay for Inhibitors and Substrates of Cytochrome P450 3A4 (AID 884). Further: nearly all actives have a fitted effect of over 50% in size. Further: potency means the concentration at half of the fitted maximal effect. As to conditions: recombinant CYP3A4, Luciferin-PPXE luminescence; series mostly up to 57.1 µM. The method, boiled down:
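Luminescent readout of luciferin produced by CYP3A4 (20 nM) dealkylation of Luciferin-PPXE, 25 uM (its KM). NADPH-driven reaction ran 60 min at RT after 10 min compound preincubation; data scaled to 57 uM ketoconazole as 100% inhibition.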

The nature of assay [9]: MultiTox-Fluor Cytotoxicity Assay - LYMP1-001 - Dead Cells (AID 946).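 Further: 0% = DMSO and 100% = tetraoctylammonium bromide.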 The conditions noted are these: LYMP1-001 lymphoblastoid cells, dead-cell protease fluorescence; series mostly up to 92.2 µM. The method in brief: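 AC50 from Hill fit of concentration-response; data normalized to DMSO (basal) and 15 uM tetraoctylammonium bromide (100%). LYMP1-001 lymphoblastoid cells, 2500/well, 16 hr compound at 37 C; dead-cell protease fluorescence, Ex/Em 485/520.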

The nature of assay [10]: Cell Viability - LYMP1-002 - Assay at 16 hr (AID 948).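 Further: 0% = DMSO alone and full effect = 92 µM tetraoctylammonium bromide.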 As to conditions: LYMP1-002 lymphoblastoid cell viability; series mostly up to 92.2 µM. The method in brief:
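Human lymphoblastoid cells (LYMP1-002), 2500/well, were preincubated 5 hr at 37 C, then exposed to compounds for 16 hr at 37 C in complete medium. Cellular ATP was read by CellTiter-Glo luminescence after 30 min at room temperature; AC50 from Hill fits.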

Assay [11] is described as follows: MultiTox-Fluor Cytotoxicity Assay - LYMP1-003 - Dead Cells (AID 961).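 Further: 0% = DMSO and 100% = tetraoctylammonium bromide; nearly all actives have a fitted effect of over 70% in size.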 As to conditions: LYMP1-003 lymphoblastoid cells, dead-cell protease fluorescence; series mostly up to 92.2 µM. The method, boiled down:
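Human lymphoblastoid LYMP1-003 cells (2500/well) were treated with compounds for 16 hr at 37 C in complete medium. Dead-cell protease release was read by bis-AAF-R110 fluorescence (Ex/Em 485/520). AC50 came from Hill fits, normalized to DMSO and 15 uM tetraoctylammonium bromide.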

A short description of assay [12]: Cell Viability - LYMP1-003 - Assay at 24 hr (AID 963).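 Further: plate controls were DMSO only for no effect and tetraoctylammonium bromide positive control for full effect.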 The conditions noted are these: LYMP1-003 lymphoblastoid cell viability; series mostly up to 92.2 µM. The method, boiled down:
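Concentration-response qHTS: ATP loss measured by CellTiter-Glo luminescence after 24 h compound exposure at 37 C. Cells were LYMP1-003 human lymphoblastoid, 2500 per well. AC50 derived via standard Hill equation modeling.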

Assay [13] can be described thus: Cell Viability - LYMP2-003 (AID 965).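 Further: cells exposed to compounds for 24 h before reading; 0% = DMSO only and full effect = 92 µM tetraoctylammonium bromide; nearly all actives have a fitted effect of over 50% in size.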 The conditions noted are these: LYMP2-003 lymphoblastoid cell viability; series mostly up to 92.2 µM. The method, boiled down: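 Human lymphoblastoid cells (2500/well) were pre-incubated 5 hr at 37 C, then exposed to compounds over a concentration range for 24 hr at 37 C. Intracellular ATP was read by CellTiter-Glo luminescence; AC50 came from Hill-equation fits.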

Assay [14] is described as follows: Cell Viability - LYMP2-015 (AID 971).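 Further: 0% = DMSO only and full effect = 92 µM tetraoctylammonium bromide; nearly all actives have a fitted effect of over 55% in size.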 As to conditions: LYMP2-015 lymphoblastoid cell viability; series mostly up to 92.2 µM. The method, boiled down:
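Cytotoxicity readout: decrease in intracellular ATP (CellTiter-Glo luminescence) in 2500 LYMP2-015 lymphoblastoid cells/well after 24 h compound exposure at 37 C. Concentration-response data fitted with the standard Hill equation to give AC50.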

Assay [15] can be described thus: Cell Viability - LYMP1-002 - Assay at 24 hr (AID 993). Further: on the % scale 0 is the no-effect control and ±100 the full control effect. The conditions noted are these: LYMP1-002 lymphoblastoid cells viability; series mostly up to 92.2 µM. The method in brief: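 qHTS cytotoxicity at 24 h: CellTiter-Glo ATP luminescence in lymphoblastoid line LYMP1-002 incubated with compound at 37 °C. Concentration-response modeled with the Hill equation for AC50; tetraoctylammonium bromide served as positive control.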

Assay [16] can be described thus: Cell Viability - LYMP1-002 - Assay at 40 hr (AID 994).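 Further: 0% = DMSO only and full inhibition = 92 µM tetraoctylammonium bromide; nearly all actives have a fitted effect of over 60% in size.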 As to conditions: LYMP1-002 lymphoblastoid cell viability; series mostly up to 92.2 µM. The method in brief:
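Cytotoxicity was read as loss of cellular ATP (CellTiter-Glo luminescence) after 40 hr compound exposure at 37 C of 2500 LYMP1-002 lymphoblastoid cells per well. Concentration-response data were fitted with the standard Hill equation to give AC50.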

In assay [17] the target is Peroxisome proliferator-activated receptor alpha (Homo sapiens) (UniProt Q07869). Nature of the assay: qHTS assay for small molecule agonists of the peroxisome proliferator-activated receptor alpha (PPARalpha) signaling pathway (AID 651778). Further: % of control where 0% means no effect. As to conditions: PathHunter PPARalpha complementation, chemiluminescence, 6 h; hits give high values. The method, boiled down:
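Chemiluminescence from complemented enzyme reported PPARalpha activation in cells after 6 hr of compound treatment at 37 C. The detection reagent was incubated for 60 min at room temperature, and compounds were scored as agonists.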

A short description of assay [18]: qHTS assay for cell viability of HEK293 cells (AID 743288). Further: on the % scale 0 is the no-effect control and ±100 the full control effect; nearly all actives have a fitted effect of over 50% in size. The conditions noted are these: ATP luminescence (CellTiter-Glo), 18 h, hits give low values. The method, boiled down:
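After 18 h compound exposure at 37 C, parental HEK293 cells (2,000/well) are lysed with CellTiter-Glo and luminescence is read following 30 min at room temperature.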

The nature of assay [19]: qHTS assay for cell viability of the p53RE-bla HCT-116 cell line (AID 743292). Further: on the % scale 0 is the no-effect control and ±100 the full control effect; nearly all actives have a fitted effect of over 55% in size. As to conditions: p53RE-bla HCT-116 viability, ATP luminescence, 16 h; series mostly up to 95 µM. The method, boiled down: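 Intracellular ATP of p53RE-bla HCT-116 cells measured by luciferase luminescence following 16 h compound incubation at 37 C; DMSO-only wells served as vehicle controls.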

Assay [20] deals with Nuclear receptor subfamily 1 group I member 2 (Rattus norvegicus) (UniProt Q9R1A7). Briefly: qHTS assay for small molecule activators of the rat pregnane X receptor (rPXR) signaling pathway (AID 651751; call rule not given here; further: 0% is about no effect). As to conditions: rPXR reporter cells, luciferase (One-Glo), 24 h.
Nuclear receptor subfamily 1 group I member 2 (Rattus norvegicus), sequence (Q9R1A7 whole entry, looked up): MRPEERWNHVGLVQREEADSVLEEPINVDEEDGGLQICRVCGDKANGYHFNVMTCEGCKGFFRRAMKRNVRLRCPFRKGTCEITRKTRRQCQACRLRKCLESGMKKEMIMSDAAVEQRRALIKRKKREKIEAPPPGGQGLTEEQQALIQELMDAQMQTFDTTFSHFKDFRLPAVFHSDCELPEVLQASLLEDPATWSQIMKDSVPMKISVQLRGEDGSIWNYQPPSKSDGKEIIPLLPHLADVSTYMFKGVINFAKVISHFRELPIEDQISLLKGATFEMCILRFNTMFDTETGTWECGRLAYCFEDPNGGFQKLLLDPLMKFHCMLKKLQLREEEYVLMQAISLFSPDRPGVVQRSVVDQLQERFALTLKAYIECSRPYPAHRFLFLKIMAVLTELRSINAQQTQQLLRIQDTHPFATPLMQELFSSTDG

Unmarked numbers belong to inactive results. Records with an inconclusive call do not appear. The source made the active and inactive calls. Unless noted, the call rests on the fitted dose curve; in most records, active means well fitted curve in the direction sought with a large enough effect; inconclusive means small, poorly fitted or top-dose-only effect, or another doubt; inactive means no such curve, though single readings can be large; an effect the other way counts as inactive or inconclusive.

Cytochrome P450 3A4 (Homo sapiens), sequence (P08684 whole entry, looked up): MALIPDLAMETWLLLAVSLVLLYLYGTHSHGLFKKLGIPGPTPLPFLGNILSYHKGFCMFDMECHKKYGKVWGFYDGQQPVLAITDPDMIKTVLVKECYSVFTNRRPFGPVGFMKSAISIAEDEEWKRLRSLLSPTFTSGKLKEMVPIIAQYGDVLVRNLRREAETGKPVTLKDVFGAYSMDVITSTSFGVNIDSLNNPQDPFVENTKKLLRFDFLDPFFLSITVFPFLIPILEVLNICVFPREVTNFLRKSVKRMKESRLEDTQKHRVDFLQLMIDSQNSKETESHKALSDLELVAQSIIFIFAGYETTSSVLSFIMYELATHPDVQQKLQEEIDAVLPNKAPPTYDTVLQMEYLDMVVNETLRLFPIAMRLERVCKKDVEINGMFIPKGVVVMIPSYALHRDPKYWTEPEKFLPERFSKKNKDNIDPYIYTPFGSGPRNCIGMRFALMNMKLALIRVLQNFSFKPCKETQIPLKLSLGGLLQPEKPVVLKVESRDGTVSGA
Peroxisome proliferator-activated receptor alpha (Homo sapiens), sequence (Q07869 whole entry, looked up): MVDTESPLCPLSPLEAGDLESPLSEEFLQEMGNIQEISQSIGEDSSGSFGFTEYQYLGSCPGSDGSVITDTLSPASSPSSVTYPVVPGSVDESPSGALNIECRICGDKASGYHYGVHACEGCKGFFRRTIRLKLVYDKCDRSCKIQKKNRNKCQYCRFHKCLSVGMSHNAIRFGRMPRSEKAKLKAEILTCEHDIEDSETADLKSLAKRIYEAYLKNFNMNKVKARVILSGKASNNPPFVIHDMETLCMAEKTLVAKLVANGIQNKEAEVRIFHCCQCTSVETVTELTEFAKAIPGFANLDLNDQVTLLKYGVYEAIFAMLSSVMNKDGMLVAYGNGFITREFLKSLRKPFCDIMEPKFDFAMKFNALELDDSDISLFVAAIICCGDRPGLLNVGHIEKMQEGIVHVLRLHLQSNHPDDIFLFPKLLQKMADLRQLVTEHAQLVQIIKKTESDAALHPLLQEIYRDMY

For the compound `C=CCc1cc(OC)c2c(c1)OCO2`, the Potency is more than 92 µM in [1] and 10 µM (active) in assay [8]. The compound was called inactive in assay [2], in assay [4], in [5], in [6], in [7] and in assay [9]. Besides, the compound was classed as inactive in assay [10] and in assay [12]. In assay [3], the caspase-3 activation was -0.188%. In addition, the Potency entry in [11], in assay [13], in assay [14], in [15], in [16] and in [19] was “inactive” each time. Also, the max response in assay [17] was 5.39%; in assay [18], -6.53%; in assay [20] it was -3.31%.

As to `ClCC(Cl)Cl`, the Potency in assay [1] is more than 92 µM. The outcome in [2], in [4], in assay [5], in [6], in assay [7] and in assay [9] was inactive. In addition, the compound was classed as inactive in assay [10] and in assay [12]. Besides, the caspase-3 activation in [3] was 0.231%. In addition, the Potency entry in assay [8], in assay [11], in assay [13], in assay [14], in assay [15] and in [16] was “inactive” each time. In assay [19], the Potency entry was “inactive”. The figures for the max response in assay [17], in assay [18] and in assay [20] were 4.99%, -18.4% and -0.324%, respectively.

With `ClCCOCOCCCl`, the Potency in assay [1] is more than 92 µM. Moreover, the call in assay [2], in assay [4], in [5], in [6], in assay [7] and in assay [9] was inactive. Further, the compound was classed as inactive in [10] and in assay [12]. The caspase-3 activation in assay [3] was -0.171%. In addition, the Potency entry in assay [8], in [11], in assay [13], in assay [14], in [15] and in [16] was “inactive” each time. In addition, in assay [19], the Potency entry is “inactive”. The max response in [17] was -0.0658%; in assay [18], -1.26%; in [20], 0.986%.

For `CCNCC`, the Potency in assay [1] was more than 92 µM. In addition, the outcome in assay [2], in assay [4], in [5], in [6], in assay [7] and in assay [9] was inactive. Moreover, the compound was called inactive in assay [10] and in assay [12]. Besides, the caspase-3 activation in assay [3] is 0.736%. Also, the Potency result in assay [8], in assay [11], in assay [13], in assay [14], in [15] and in assay [16] was “inactive” in each case. Also, the Potency entry in assay [19] was “inactive”. Besides, the figures for the max response in assay [17], in assay [18] and in assay [20] were 7.15%, 7.41% and 0.38%, respectively.
